From PubChem BioAssay
Where “and” joins values, the source holds several entries; their conditions need not be identical. Equal values may be shown once. Calls of active or inactive are those of the source.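 Rule for the calls, unless noted: active = normalized viability below 100% at a tested concentration; inactive = the rest.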

What was measured:
[1] = compounds altering viability of human ES cells (AID 493140; call rule not given here;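 note: cells exposed to compounds for four days before counting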); settings: human embryonic stem cell survival screen; stronger effect = higher value
[2] = P. berghei load reduction in hepatocytes – cell-based, HepG2, luciferase luminescence, HepG2 viability, primary screen (AID 624349; in the data active = parasite load remaining mostly below about 12%, no sharp cut-off; inactive = mostly above about 10%;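 note: 100% = mean of DMSO negative control wells on the same plate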); settings: P. berghei liver stage in HepG2, luciferase luminescence, concentration not given here; parasite load remaining: stronger effect = lower value; viability: measured here: HepG2 viability without parasites
[3] = Wnt pathway potentiators raising nuclear beta-catenin – imaging, WNT3A-conditioned medium, mouse C2C12, NPC library, primary screen (AID 1117326; in the data active = nuclear beta-catenin stimulation mostly above about 4.2%, no sharp cut-off; inactive = mostly below about 10%); settings: stronger effect = higher value
[4] = stimulators of insulin release from INS-1E, primary screen, cell-based, 5 mM glucose, NPC library (AID 1117329;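 active = compound raises insulin release from rat beta cells at 5 mM glucose, no numeric limit stated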); settings: rat INS-1E insulin secretion, at 10 µM, stronger effect = higher value
[5] = growth inhibition of GSK3B-pretreated HCT116 cells – cell-based, CellTiter-Glo, 0.2 to 20 µM (AID 1117336;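 active = compounds lowering colon cancer cell viability after pretreatment blocking the GSK3B kinase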); settings: HCT116 viability after GSK3B inhibitor, at 20 µM, stronger effect = higher value
[6] = inhibition of endothelial tube formation, primary screen, imaging, VEGF stimulated, CD31 staining, tube area, NPC library (AID 1117340;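 active = compound that reduces growth-factor-driven endothelial tube area in a mixed cell culture, no cutoff stated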); settings: VEGF-stimulated ADSC/ECFC co-culture, at 10 µM, stronger effect = higher value
[7] = GLP1 release stimulators, primary, NCI-H716, NPC library (AID 1117341;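 active = compound raises GLP1 secretion from the human gut endocrine cells, with no numeric limit stated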); settings: NCI-H716 cells, at 10 µM, stronger effect = higher value
[8] = HCT116 colon cancer cell growth inhibition, primary screen, CellTiter-Glo luminescence, NPC library (AID 1117342;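 active = compounds that lower survival of HCT116 colon cancer cells in the luminescence readout, no numeric limit stated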); settings: at 20 µM (top of the series)
[9] = reduced SW480 viability measured with CellTiter-Glo, NPC library, primary (AID 1117343;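 active = compounds that lower viability of the colon cancer cells in the luminescence readout, with no numeric limit stated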); settings: CellTiter-Glo luminescence; at 20 µM (top of the series) unless noted
[10] = NPC library primary testing for decreased DLD-1 cell viability via CellTiter-Glo (AID 1117346;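 active = compounds that lower survival of DLD-1 colon cancer cells in the luminescence readout, no cutoff given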); settings: DLD-1 viability, CellTiter-Glo luminescence; at 20 µM (top of the series)
[11] = EMT-state selective cytotoxicity in co-culture – imaging, PC-3E GFP, TEM4-18 mCherry, primary screen (AID 1345086;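 active = compounds killing one labelled cell type while sparing the other, by normalised counts and ratio limits, not self-fluorescent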;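 for all read-outs here: cells exposed to compound for 72 h before imaging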;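 for red/green cell ratio (normalised): normalised mesenchymal count divided by normalised epithelial count so high means epithelial killing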); settings: PC-3E GFP / TEM4-18 mCherry co-culture, imaging cell counts, at 1 µM; for red/green cell ratio (normalised): actives lie on both sides, counts scaled to control wells, 1 = unselective
[12] = viability loss with induced miR-34 in A549 – imaging, A549 dox-inducible miR-34, nuclei and caspase counts, primary screen (AID 1347080;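 active = compounds whose cell count with miR-34 switched on is under 0.7 times the count with it off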); settings: A549 miR-34 inducible, Hoechst nuclei count, 48 h
[13] = MELAS cybrid and Rieske KO viability enhancers – cell-based, MELAS cybrids, Rieske KO mouse fibroblasts, CellTiter-Glo, primary screen (AID 1508586;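 active = mean z-score across replicates of 1.96 or higher in either the MELAS or the Rieske mutant cell line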;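 note: z relative to plate mean and SD of compound and empty wells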); settings: low glucose
[14] = target: NAD(+) hydrolase SARM1 (Homo sapiens) (UniProt Q6SZW1); test: blocking NAD cleavage by SARM1 SAM-TIR – cell lysate, NAD-Glo luminescence (AID 1508614;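 active = compound whose remaining NAD level is above about 45 nM, limit read from the data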;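 note: higher remaining NAD means stronger inhibition of SARM1 NADase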); settings: SAM-TIR HEK293T lysate NADase, at 1 µM, stronger effect = higher value
Sequence of NAD(+) hydrolase SARM1 (Homo sapiens) (Q6SZW1 whole entry, looked up): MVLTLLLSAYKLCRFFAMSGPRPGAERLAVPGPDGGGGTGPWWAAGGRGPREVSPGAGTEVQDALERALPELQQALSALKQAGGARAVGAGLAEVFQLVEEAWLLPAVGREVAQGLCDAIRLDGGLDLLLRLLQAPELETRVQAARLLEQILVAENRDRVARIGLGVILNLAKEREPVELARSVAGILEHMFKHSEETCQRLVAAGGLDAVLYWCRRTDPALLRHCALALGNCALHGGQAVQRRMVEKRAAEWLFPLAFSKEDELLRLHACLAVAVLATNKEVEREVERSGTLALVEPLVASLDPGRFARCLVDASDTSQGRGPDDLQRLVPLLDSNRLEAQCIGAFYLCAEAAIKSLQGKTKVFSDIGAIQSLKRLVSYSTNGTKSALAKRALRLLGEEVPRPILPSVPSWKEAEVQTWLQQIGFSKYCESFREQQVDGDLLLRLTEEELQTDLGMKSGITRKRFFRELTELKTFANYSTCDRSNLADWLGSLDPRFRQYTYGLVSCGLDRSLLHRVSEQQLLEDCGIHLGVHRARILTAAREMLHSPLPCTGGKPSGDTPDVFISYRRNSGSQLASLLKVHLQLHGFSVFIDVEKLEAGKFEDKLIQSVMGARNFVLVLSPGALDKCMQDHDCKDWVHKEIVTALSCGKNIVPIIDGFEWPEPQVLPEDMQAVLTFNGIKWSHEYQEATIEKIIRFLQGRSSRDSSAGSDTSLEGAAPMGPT

[15] = drug combination growth inhibition, ovarian cancer – cell-based, oncology-focused library, rucaparib conditional, profiling panel (AID 1508598); settings: patient-derived ovarian cancer cells, CellTiter-Glo viability, 144 h, stronger effect = lower value
[16] = measured here: epithelial PC-3E GFP cell survival
[17] = measured here: mesenchymal TEM4-18 mCherry cell survival
[18] = stronger effect = lower value, cell number ratio, induced over uninduced
[19] = measured here: relative caspase fold change +Dox/-Dox
[20] = measured here: total cells with miR-34 induction, stronger effect = lower value
[21] = measured here: total cells without miR-34 induction
[22] = MELAS cybrid survival, CellTiter-Glo 48 h, stronger effect = higher value
[23] = Rieske KO mouse fibroblast survival, CellTiter-Glo 72 h

In the case of `Nc1cc(C(Cl)=C(Cl)Cl)c(S(N)(=O)=O)cc1S(N)(=O)=O`, the survival [1] was 8.08 (inactive), the parasite load remaining [2] was 69.8% (inactive) and 78.4% (inactive) and 58% (inactive) and the viability [2] was 125% and 85.5% and 102%. For the same molecule, the nuclear beta-catenin stimulation ([3]; at 10 µM) was 3.8% (inactive), the nuclear beta-catenin stimulation ([3]; stimulation, at 2 µM) was 4.2% and the insulin secretion stimulation [4] was 1.4% (inactive). The viability decrease [5] was 19% (inactive), the tube area decrease [6] was 7% (inactive) and the GLP1 secretion stimulation [7] was 12.7% (inactive). For the same molecule, the inhibition of viability [8] was -3.03% (inactive), the viability decrease (inhibition) [9] was -22% (inactive) and the viability decrease (inhibition) [10] was 4.8% (inactive). The red/green cell ratio (normalised) [11] was 0.84 (inactive), the normalised cell number [11, 16] was 1.14 and the normalised cell number [11, 17] was 0.96. For the same molecule, the fold change [12, 18] was 0.893 (inactive) and 0.936 (inactive) and 0.859 (inactive), the fold change [12, 19] was 1.43 and 0.803 and 4.71 and the cell count [12, 20] was 8790 and 9570 and 11100. For the same molecule, the cell count [12, 21] was 9850 and 10200 and 12900, the z-score [13, 22] was -0.253 (inactive) and -0.139 (inactive) and the z-score [13, 23] was 0.393 and 0.0455. For the same molecule, the remaining NAD [14] was 10 nM (inactive).
In the case of `CN(N=O)C(=O)N[C@@H]1[C@@H](O)[C@H](O)[C@@H](CO)O[C@@H]1O`, the parasite load remaining [2] was 90.3% (inactive) and 138% (inactive) and 42.6% (inactive), the viability [2] was 97.3% and 74.3% and 97.4% and the nuclear beta-catenin stimulation ([3]; at 10 µM) was 0.9% (inactive). For the same molecule, the nuclear beta-catenin stimulation ([3]; stimulation, at 2 µM) was 2.9%, the insulin secretion stimulation [4] was 0.5% (inactive) and the viability decrease [5] was -5.6% (inactive). The tube area decrease [6] was 10.3% (inactive), the GLP1 secretion stimulation [7] was 0.8% (inactive) and the inhibition of viability [8] was -6.13% (inactive). For the same molecule, the viability decrease (inhibition) [9] was 42% (inactive), the viability decrease (inhibition) [10] was -37.7% (inactive) and the red/green cell ratio (normalised) [11] was 1.14 (inactive). For the same molecule, the normalised cell number [11, 16] was 0.95, the normalised cell number [11, 17] was 1.08 and the fold change [12, 18] was 0.837 (inactive) and 0.877 (inactive). For the same molecule, the fold change [12, 19] was 1.24 and 1.12, the cell count [12, 20] was 8550 and 11000 and the cell count [12, 21] was 10200 and 12600. For the same molecule, the z-score [13, 22] was 0.426 (inactive), the z-score [13, 23] was 0.385 and the viability ([15]; at 0.000305 µM, OCI-C5x cells, with rucaparib 10 µM, 100% = cells with rucaparib alone) was 107% (inactive). The viability ([15]; at 0.000305 µM, OCI-C5x cells, without rucaparib) was 111% (inactive), the viability ([15]; at 0.000305 µM, OCI-P5x cells, with rucaparib 20 µM, 100% = cells with rucaparib alone) was 108% (inactive) and the viability ([15]; at 0.000305 µM, OCI-P5x cells, without rucaparib) was 121% (inactive). The viability ([15]; at 0.00122 µM, OCI-C5x cells, with rucaparib 10 µM, 100% = cells with rucaparib alone) was 110% (inactive), the viability ([15]; at 0.00122 µM, OCI-C5x cells, without rucaparib) was 114% (inactive) and the viability ([15]; at 0.00122 µM, OCI-P5x cells, with rucaparib 20 µM, 100% = cells with rucaparib alone) was 101% (inactive). The viability ([15]; at 0.00122 µM, OCI-P5x cells, without rucaparib) was 115% (inactive), the viability ([15]; at 0.00488 µM, OCI-C5x cells, with rucaparib 10 µM, 100% = cells with rucaparib alone) was 102% (inactive) and the viability ([15]; at 0.00488 µM, OCI-C5x cells, without rucaparib) was 121% (inactive). The viability ([15]; at 0.00488 µM, OCI-P5x cells, with rucaparib 20 µM, 100% = cells with rucaparib alone) was 97.2% (active), the viability ([15]; at 0.00488 µM, OCI-P5x cells, without rucaparib) was 113% (inactive) and the viability ([15]; at 0.0195 µM, OCI-C5x cells, with rucaparib 10 µM, 100% = cells with rucaparib alone) was 111% (inactive). For the same molecule, the viability ([15]; at 0.0195 µM, OCI-C5x cells, without rucaparib) was 114% (inactive), the viability ([15]; at 0.0195 µM, OCI-P5x cells, with rucaparib 20 µM, 100% = cells with rucaparib alone) was 100% (inactive) and the viability ([15]; at 0.0195 µM, OCI-P5x cells, without rucaparib) was 116% (inactive). For the same molecule, the viability ([15]; at 0.0781 µM, OCI-C5x cells, with rucaparib 10 µM, 100% = cells with rucaparib alone) was 106% (inactive), the viability ([15]; at 0.0781 µM, OCI-C5x cells, without rucaparib) was 122% (inactive) and the viability ([15]; at 0.0781 µM, OCI-P5x cells, with rucaparib 20 µM, 100% = cells with rucaparib alone) was 104% (inactive). The viability ([15]; at 0.0781 µM, OCI-P5x cells, without rucaparib) was 112% (inactive), the viability ([15]; at 0.313 µM, OCI-C5x cells, with rucaparib 10 µM, 100% = cells with rucaparib alone) was 106% (inactive) and the viability ([15]; at 0.313 µM, OCI-C5x cells, without rucaparib) was 126% (inactive). For the same molecule, the viability ([15]; at 0.313 µM, OCI-P5x cells, with rucaparib 20 µM, 100% = cells with rucaparib alone) was 98.9% (active), the viability ([15]; at 0.313 µM, OCI-P5x cells, without rucaparib) was 113% (inactive) and the viability ([15]; at 1.25 µM, OCI-C5x cells, with rucaparib 10 µM, 100% = cells with rucaparib alone) was 97.9% (active). The viability ([15]; at 1.25 µM, OCI-C5x cells, without rucaparib) was 109% (inactive), the viability ([15]; at 1.25 µM, OCI-P5x cells, with rucaparib 20 µM, 100% = cells with rucaparib alone) was 87.8% (active) and the viability ([15]; at 1.25 µM, OCI-P5x cells, without rucaparib) was 105% (inactive). The viability ([15]; at 5 µM, OCI-C5x cells, with rucaparib 10 µM, 100% = cells with rucaparib alone) was 103% (inactive), the viability ([15]; at 5 µM, OCI-C5x cells, without rucaparib) was 101% (inactive) and the viability ([15]; at 5 µM, OCI-P5x cells, with rucaparib 20 µM, 100% = cells with rucaparib alone) was 87.3% (active). For the same molecule, the viability ([15]; at 5 µM, OCI-P5x cells, without rucaparib) was 98.1% (active).
